# PubChem BioAssay (NCI)
# This is part of a sample that, as a whole, favours compounds with a hit. Of some 79,000 tested, about 15% had one in any assay. Unmarked numbers belong to inactive results. The source made the active and inactive calls. Rule as the data show it: active = growth inhibition above about 70%; inactive = the rest.
# How the values were obtained:
# [1] = NCI Yeast Anticancer Drug Screen. Data for the rad50 strain (AID 155);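 also: 0% = growth of vehicle-only cultures of the same strain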; settings: S. cerevisiae rad50 strain growth inhibition, hits give high values
# Procedure, shortened: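 DNA repair mutant yeast, compound exposure, growth read-out; inhibition is taken relative to vehicle.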
# [2] = NCI Yeast Anticancer Drug Screen. Data for the mec2-1 strain (AID 157); settings: S. cerevisiae mec2-1 strain, hits give high values
# Procedure, shortened: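 Each compound was tested on mec2-1 yeast, a strain altered in DNA damage repair or cell cycle control. Growth inhibition is reported relative to vehicle.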
# [3] = NCI Yeast Anticancer Drug Screen. Data for the sgs1 mgt1 strain (AID 161);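 also: 0% = growth of cultures given vehicle only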; settings: S. cerevisiae sgs1 mgt1 strain, hits give high values
# Procedure, shortened: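 Read-out: growth inhibition vs vehicle controls. Cells: mutant yeast strain deficient in DNA damage repair.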
# [4] = NCI Yeast Anticancer Drug Screen. Data for the cln2 rad14 strain (AID 165);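 also: 0% = growth equal to vehicle treated cultures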; settings: S. cerevisiae cln2 rad14 strain, hits give high values
# Procedure, shortened: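 Test compounds were added to cln2 rad14 yeast cultures; inhibition of growth was then determined by comparison with vehicle treatment.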
# [5] = NCI Yeast Anticancer Drug Screen. Data for the bub3 strain (AID 167); settings: S. cerevisiae bub3 mutant strain, hits give high values
# Procedure, shortened: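 In this screen, a yeast mutant lacking normal mitotic checkpoint function is challenged with compound. Relative growth versus vehicle gives the inhibition value.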
# [6] = NCI Yeast Anticancer Drug Screen. Data for the wt1 strain (AID 149);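 also: 0% = growth of vehicle-treated wt1 cultures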; settings: S. cerevisiae wt1 strain (SPY 50644) growth inhibition, hits give high values
# Procedure, shortened: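 wt1 strain grown with compound or vehicle; inhibition taken from the growth difference.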
# [7] = NCI Yeast Anticancer Drug Screen. Data for the mgt1 strain (AID 153); settings: S. cerevisiae mgt1 mutant growth inhibition, hits give high values
# Procedure, shortened: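 In the mgt1 strain, test compounds were added and growth inhibition was determined relative to vehicle-treated controls.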
# [8] = NCI Yeast Anticancer Drug Screen. Data for the rad14 strain (AID 159);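 also: 0% = growth of vehicle-treated control cultures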; settings: S. cerevisiae rad14 strain growth inhibition, hits give high values
# Procedure, shortened: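 DNA repair-defective yeast, compound-exposed; % growth inhibition derived by comparison with vehicle-treated controls.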
# [9] = NCI Yeast Anticancer Drug Screen. Data for the CLN2oe strain (AID 163);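 also: 0% = growth of vehicle-only control cultures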; settings: S. cerevisiae CLN2oe strain, hits give high values
# Procedure, shortened: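 First, the altered yeast strain was treated with each compound; second, its growth was measured; finally, inhibition was derived by comparison with vehicle controls.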
# [10] = NCI Yeast Anticancer Drug Screen. Data for the wt2 strain (AID 169);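 also: 0% = growth of vehicle-treated yeast cultures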; settings: S. cerevisiae wt2 strain growth inhibition, hits give high values
# Procedure, shortened: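 The panel's yeast strains carry defined changes in DNA repair or cell cycle genes. Each strain is grown with compound, and growth loss is scored relative to vehicle.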
# [11] = NCI Yeast Anticancer Drug Screen. Data for the sgs1 strain (AID 173);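 also: 0% = growth of vehicle-only control cultures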; settings: S. cerevisiae sgs1 mutant, hits give high values
# Procedure, shortened: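 Vehicle-treated cultures served as reference for growth inhibition of a yeast strain altered in DNA damage repair or cell cycle control after compound exposure.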
# [12] = NCI Yeast Anticancer Drug Screen. Data for the mlh1 rad18 strain (AID 175); settings: S. cerevisiae mlh1 rad18 strain growth inhibition, hits give high values
# Procedure, shortened: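 Inhibition values reflect reduced growth of mutant yeast versus vehicle-treated controls following compound exposure; the mutations affect DNA damage repair.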
# [13] = NCI Yeast Anticancer Drug Screen. Data for the rad18 strain (AID 177); settings: S. cerevisiae rad18 mutant growth inhibition, hits give high values
# Procedure, shortened: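 Steps: expose repair-mutant yeast to compound; measure growth; express as inhibition relative to vehicle control.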
# [14] = at 5.0 µM (retest, dose inferred, filed as 0.5)
# [15] = at 50.0 µM (retest, dose inferred, filed as 5.0)
smiles,measurement,setting,value
CC(Cc1ccccc1)N(C)Cc1ccc(-c2ccccc2)o1 (stereo not drawn),growth inhibition,[1]; [14],27%
same,growth inhibition,[1]; [15],91% (active)
same,growth inhibition,[1]; at 50.0 µM,31.2%
same,growth inhibition,[2]; [14],7%
same,growth inhibition,[2]; [15],75% (active)
same,growth inhibition,[2]; at 50.0 µM,34%
same,growth inhibition,[3]; [14],14%
same,growth inhibition,[3]; [15],94% (active)
same,growth inhibition,[3]; at 50.0 µM,63.6%
same,growth inhibition,[4]; [14],16%
same,growth inhibition,[4]; [15],88% (active)
same,growth inhibition,[4]; at 50.0 µM,14.6%
same,growth inhibition,[5]; [14],6%
same,growth inhibition,[5]; [15],96% (active)
same,growth inhibition,[5]; at 50.0 µM,20.6%
C[C@]12Cc3conc3C(O)=C1CC[C@@H]1C2CC[C@@]2(C)C1CC[C@@H]2O (stereo partly drawn),growth inhibition,[1]; [14],2%
same,growth inhibition,[1]; [15],5%
same,growth inhibition,[1]; at 50.0 µM,81.3% (active)
same,growth inhibition,[2]; [14],0%
same,growth inhibition,[2]; [15],0%
same,growth inhibition,[2]; at 50.0 µM,63.5%
same,growth inhibition,[3]; [14],1%
same,growth inhibition,[3]; [15],35%
same,growth inhibition,[3]; at 50.0 µM,57.1%
same,growth inhibition,[4]; [14],1%
same,growth inhibition,[4]; [15],24%
same,growth inhibition,[4]; at 50.0 µM,55.2%
same,growth inhibition,[5]; [14],-49%
same,growth inhibition,[5]; [15],3%
same,growth inhibition,[5]; at 50.0 µM,71.2% (active)
C[CH2][Sn]1([CH2]C)[c]2ccccc2Oc2cccc[c]21,growth inhibition,[1]; [14],99% (active)
same,growth inhibition,[1]; [15],98% (active)
same,growth inhibition,[1]; at 50.0 µM,99% (active)
same,growth inhibition,[2]; [14],99% (active)
same,growth inhibition,[2]; [15],99% (active)
same,growth inhibition,[2]; at 50.0 µM,99.4% (active)
same,growth inhibition,[3]; [14],99% (active)
same,growth inhibition,[3]; [15],99% (active)
same,growth inhibition,[3]; at 50.0 µM,99.3% (active)
same,growth inhibition,[4]; [14],97% (active)
same,growth inhibition,[4]; [15],98% (active)
same,growth inhibition,[4]; at 50.0 µM,98.8% (active)
same,growth inhibition,[5]; [14],99% (active)
same,growth inhibition,[5]; [15],99% (active)
same,growth inhibition,[5]; at 50.0 µM,99.2% (active)
[CH3][Sn]([Br])([Br])[CH2]CCCBr,growth inhibition,[1]; [14],22%
same,growth inhibition,[1]; [15],95% (active)
same,growth inhibition,[1]; at 50.0 µM,89.7% (active)
same,growth inhibition,[2]; [14],10%
same,growth inhibition,[2]; [15],94% (active)
same,growth inhibition,[2]; at 50.0 µM,93.4% (active)
same,growth inhibition,[3]; [14],23%
same,growth inhibition,[3]; [15],97% (active)
same,growth inhibition,[3]; at 50.0 µM,73.2% (active)
same,growth inhibition,[4]; [14],7%
same,growth inhibition,[4]; [15],93% (active)
same,growth inhibition,[4]; at 50.0 µM,86.1% (active)
same,growth inhibition,[5]; [14],13%
same,growth inhibition,[5]; [15],93% (active)
same,growth inhibition,[5]; at 50.0 µM,90.7% (active)
CCCCCCCCCCCCNCCc1ccccc1,growth inhibition,[1]; [14],99% (active)
same,growth inhibition,[1]; [15],99% (active)
same,growth inhibition,[1]; at 50.0 µM,98.2% (active)
same,growth inhibition,[2]; [14],99% (active)
same,growth inhibition,[2]; [15],98% (active)
same,growth inhibition,[2]; at 50.0 µM,98.8% (active)
same,growth inhibition,[3]; [14],99% (active)
same,growth inhibition,[3]; [15],98% (active)
same,growth inhibition,[3]; at 50.0 µM,98.9% (active)
same,growth inhibition,[4]; [14],99% (active)
same,growth inhibition,[4]; [15],98% (active)
same,growth inhibition,[4]; at 50.0 µM,98% (active)
same,growth inhibition,[5]; [14],99% (active)
same,growth inhibition,[5]; [15],98% (active)
same,growth inhibition,[5]; at 50.0 µM,98.2% (active)
CCCCCCCCCC[Se]C#N,growth inhibition,[6]; at 1.2 µM,-4%
same,growth inhibition,[6]; at 3.7 µM,2%
same,growth inhibition,[6]; at 11.0 µM,-3%
same,growth inhibition,[6]; at 33.0 µM,6%
same,growth inhibition,[6]; at 100.0 µM,48%
same,growth inhibition,[7]; at 1.2 µM,-2%
same,growth inhibition,[7]; at 3.7 µM,0%
same,growth inhibition,[7]; at 11.0 µM,0%
same,growth inhibition,[7]; at 33.0 µM,16%
same,growth inhibition,[7]; at 100.0 µM,95% (active)
same,growth inhibition,[1]; at 1.2 µM,2%
same,growth inhibition,[1]; at 3.7 µM,-38%
same,growth inhibition,[1]; [14],30%
same,growth inhibition,[1]; at 11.0 µM,14%
same,growth inhibition,[1]; at 33.0 µM,52%
same,growth inhibition,[1]; [15],99% (active)
same,growth inhibition,[1]; at 50.0 µM,99.4% (active)
same,growth inhibition,[1]; at 100.0 µM,97% (active)
same,growth inhibition,[2]; at 1.2 µM,1%
same,growth inhibition,[2]; at 3.7 µM,4%
same,growth inhibition,[2]; [14],30%
same,growth inhibition,[2]; at 11.0 µM,6%
same,growth inhibition,[2]; at 33.0 µM,19%
same,growth inhibition,[2]; [15],99% (active)
same,growth inhibition,[2]; at 50.0 µM,99.6% (active)
same,growth inhibition,[2]; at 100.0 µM,77% (active)
same,growth inhibition,[8]; at 1.2 µM,-1%
same,growth inhibition,[8]; at 3.7 µM,-2%
same,growth inhibition,[8]; at 11.0 µM,4%
same,growth inhibition,[8]; at 33.0 µM,31%
same,growth inhibition,[8]; at 100.0 µM,99% (active)
same,growth inhibition,[3]; [14],46%
same,growth inhibition,[3]; [15],99% (active)
same,growth inhibition,[3]; at 50.0 µM,99.3% (active)
same,growth inhibition,[9]; at 1.2 µM,-1%
same,growth inhibition,[9]; at 3.7 µM,0%
same,growth inhibition,[9]; at 11.0 µM,-4%
same,growth inhibition,[9]; at 33.0 µM,-7%
same,growth inhibition,[9]; at 100.0 µM,-3%
same,growth inhibition,[4]; [14],15%
same,growth inhibition,[4]; [15],99% (active)
same,growth inhibition,[4]; at 50.0 µM,97.3% (active)
same,growth inhibition,[5]; at 1.2 µM,0%
same,growth inhibition,[5]; at 3.7 µM,-2%
same,growth inhibition,[5]; [14],4%
same,growth inhibition,[5]; at 11.0 µM,-2%
same,growth inhibition,[5]; at 33.0 µM,5%
same,growth inhibition,[5]; [15],99% (active)
same,growth inhibition,[5]; at 50.0 µM,99.5% (active)
same,growth inhibition,[5]; at 100.0 µM,90% (active)
same,growth inhibition,[10]; at 1.2 µM,-2%
same,growth inhibition,[10]; at 3.7 µM,7%
same,growth inhibition,[10]; at 11.0 µM,-1%
same,growth inhibition,[10]; at 33.0 µM,-2%
same,growth inhibition,[10]; at 100.0 µM,79% (active)
same,growth inhibition,[11]; at 1.2 µM,-1%
same,growth inhibition,[11]; at 3.7 µM,1%
same,growth inhibition,[11]; at 11.0 µM,13%
same,growth inhibition,[11]; at 33.0 µM,54%
same,growth inhibition,[11]; at 100.0 µM,96% (active)
same,growth inhibition,[12]; [14],51%
same,growth inhibition,[12]; [15],99% (active)
same,growth inhibition,[12]; at 50.0 µM,99.3% (active)
same,growth inhibition,[13]; at 1.2 µM,4%
same,growth inhibition,[13]; at 3.7 µM,6%
same,growth inhibition,[13]; at 11.0 µM,18%
same,growth inhibition,[13]; at 33.0 µM,63%
same,growth inhibition,[13]; at 100.0 µM,98% (active)
CC(=O)[O-].O=C([CH-]C(=O)c1ccccc1)c1ccccc1.O=C([CH-]C(=O)c1ccccc1)c1ccccc1.[Sm+3],growth inhibition,[1]; at 1.2 µM,9%
same,growth inhibition,[1]; at 3.7 µM,-5%
same,growth inhibition,[1]; [14],55%
same,growth inhibition,[1]; at 11.0 µM,79% (active)
same,growth inhibition,[1]; at 33.0 µM,96% (active)
same,growth inhibition,[1]; [15],55%
same,growth inhibition,[1]; at 50.0 µM,90.8% (active)
same,growth inhibition,[1]; at 100.0 µM,98% (active)
same,growth inhibition,[2]; at 1.2 µM,-2%
same,growth inhibition,[2]; at 3.7 µM,5%
same,growth inhibition,[2]; [14],42%
same,growth inhibition,[2]; at 11.0 µM,47%
same,growth inhibition,[2]; at 33.0 µM,97% (active)
same,growth inhibition,[2]; [15],42%
same,growth inhibition,[2]; at 50.0 µM,93% (active)
same,growth inhibition,[2]; at 100.0 µM,98% (active)
same,growth inhibition,[3]; [14],50%
same,growth inhibition,[3]; [15],50%
same,growth inhibition,[3]; at 50.0 µM,92.8% (active)
same,growth inhibition,[5]; at 1.2 µM,16%
same,growth inhibition,[5]; at 3.7 µM,19%
same,growth inhibition,[5]; [14],52%
same,growth inhibition,[5]; at 11.0 µM,84% (active)
same,growth inhibition,[5]; at 33.0 µM,97% (active)
same,growth inhibition,[5]; [15],52%
same,growth inhibition,[5]; at 50.0 µM,90.8% (active)
same,growth inhibition,[5]; at 100.0 µM,98% (active)
same,growth inhibition,[12]; [14],44%
same,growth inhibition,[12]; [15],44%
same,growth inhibition,[12]; at 50.0 µM,90.2% (active)
